# An excerpt weighted towards active compounds, which were near 9.2% of everything screened.
# Rab9 prom act = Rab9 promoter activation. 320,000 compounds, 2.8% hits. Potency, µM (titrated, usually from 9.22 µM), for inactives: at the highest dose activation, negative = inhibition, actives largely listed as activators. Huh7 Rab9 promoter-luciferase reporter, luminescence, 24 h; note: % of control where 0% means no effect; nearly all actives have a fitted effect of over 60% in size
#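 Cells were plated at 1500 per well in reduced-serum medium with 10% FBS and left 2 h. Compound in DMSO was then added for 24 h at 37 °C. Reporter signal was read by luminescence after 10 min with luciferase detection reagent.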
# FLuc modulator = inhibits or activates purified firefly luciferase, miR-21 counter-screen. purified FLuc, Km substrates, luminescence inhibition. Potency, µM (series often up to 57.5 µM), without a hit: at the highest dose activity change, negative = inhibition, most hits filed as inhibitors. AID 588342. 360,000 compounds, 6.9% hits;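 note: plate controls were vehicle for no effect and reference inhibitor for full effect; nearly all actives have a fitted effect of over 55% in size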
# Target sequence (P08659 whole entry, looked up): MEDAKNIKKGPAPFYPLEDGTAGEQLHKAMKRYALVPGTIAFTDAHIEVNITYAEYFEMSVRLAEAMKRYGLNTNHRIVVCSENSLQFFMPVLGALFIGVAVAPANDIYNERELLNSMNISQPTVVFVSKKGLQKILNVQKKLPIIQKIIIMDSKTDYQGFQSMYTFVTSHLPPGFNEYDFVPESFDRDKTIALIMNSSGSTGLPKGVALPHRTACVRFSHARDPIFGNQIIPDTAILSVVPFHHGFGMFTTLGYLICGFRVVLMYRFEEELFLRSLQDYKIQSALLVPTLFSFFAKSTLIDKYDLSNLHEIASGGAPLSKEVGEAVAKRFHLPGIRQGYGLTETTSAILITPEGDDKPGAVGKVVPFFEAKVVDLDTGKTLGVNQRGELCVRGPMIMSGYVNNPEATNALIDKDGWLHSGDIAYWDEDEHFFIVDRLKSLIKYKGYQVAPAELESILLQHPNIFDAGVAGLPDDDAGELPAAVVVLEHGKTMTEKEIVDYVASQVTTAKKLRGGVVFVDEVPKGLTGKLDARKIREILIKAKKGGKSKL
#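 Biochemical qHTS of compounds, final roughly 60 µM downward over six points, against 10 nM purified firefly luciferase using Km concentrations of substrates (10 uM D-luciferin, 10 uM ATP) in Tris acetate pH 7.5 buffer; luminescence output.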
# SMN2 splice up = enhancers of SMN2 splice variant expression. HEK293 SMN2-luciferase splicing reporter, luminescence, 30-36 h. 210,000 compounds, 2.8% hits. Potency, µM (titrated, usually from 46.1 µM), without a hit: top-dose activity change, positive = activation, usual class: activators; note: % of control where 0% means no effect; nearly all actives have a fitted effect of over 55% in size
#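 qHTS luciferase splicing reporter: luminescence rises when SMN2 exon 7 is included in transfected HEK293 cells. Compound exposure lasted 30-36 h at 37C, with 4.5 mM final sodium butyrate as control, followed by a ONE-Glo read.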
# ELG1 DNA repair = ELG1-dependent DNA repair inhibition. AID 504467. HEK293T ELG1-luciferase reporter, luminescence, 16 h; DNA damage induced by 5-fluorouridine. Potency, µM (top dose mostly 46.1 µM), for inactives: at the top dose activity change, negative = inhibition, actives largely listed as inhibitors. 330,000 compounds, 2.3% hits; note: % is set by controls: 0 for no effect and ±100 for the full control effect; nearly all actives have a fitted effect of over 55% in size
#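 Step one: seed 2,000 cells per well. Step two: pin-transfer compound or DMSO alongside 5-fluorouridine. Step three: incubate 16 hr, 37 °C, 5% CO2. Step four: add ONE-Glo, wait 30 min, read luminescence.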
# ELG1 genotoxic = inducers of genotoxicity in HEK293T ELG1-luciferase cells. HEK293T ELG1-luciferase reporter, luminescence, 16 h. Potency, µM (series often up to 46 µM), without a hit: at the top dose activity change, positive = activation, hits mostly activators. 330,000 compounds, 1.3% hits; note: % of control where 0% means no effect; nearly all actives have a fitted effect of over 60% in size
#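 After overnight (16 hr) compound treatment at 37 °C, ELG1-luciferase HEK293T cells were lysed with ONE-Glo; luminescence quantified 30 min later at room temperature.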
# NPC1 promoter act = activators of NPC1 promoter | Huh7 NPC1 promoter luciferase reporter, 24 h | 320,000 compounds, 2.4% hits | Potency, µM (titrated, usually from 9.22 µM), inactives show top-dose activation, usual class: activators; note: % of control where 0% means no effect; nearly all actives have a fitted effect of over 60% in size
#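 Cells: Huh7 expressing luciferase under the NPC1 promoter, 1500/well. Seeded 2 h, compound added, incubated 24 h at 37 °C. Luciferase reagent, 10 min ambient, then luminescence.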
# * marks the source's active call; other numbers are inactive results; ? = inconclusive; · = not tested or not shown; ! = a repeat was not active; [ ] = dose if it differs, or a comment. Calls come from the whole dose curve; as a rule, active = well fitted curve in the direction sought with a large enough effect; inconclusive = small, poorly fitted or top-dose-only effect, or another doubt; inactive = no such curve, though single readings can be large; an effect the other way counts as inactive or inconclusive. Potency is the fitted concentration of half-maximal effect.
SMILES,Rab9 prom act,FLuc modulator,SMN2 splice up,ELG1 DNA repair,ELG1 genotoxic,NPC1 promoter act
Cc1ccc(C(=O)OCC(=O)N2CCc3ccccc32)cc1,?,6µM*,-19%,?,9%,?
Cc1cccc(N2CCN(C(=O)c3ccc4nc(N5CCC(C)CC5)sc4c3)CC2)c1C,·,?,13%,·,·,·
COc1ccc(-c2nnn(Cc3ccccc3)n2)cc1,3.2µM*,21µM*,·,?,?,?
CC1CCN(c2ccc(-c3cccc(NS(=O)(=O)c4ccc(Cl)s4)c3)nn2)CC1,·,0.85µM*,·,·,·,·
O=C(NCCCN1CCN(c2ccccc2F)CC1)c1ccc2nc(N3CCCCC3)sc2c1,·,?,5.6µM*,·,·,·
COc1ccc2cc3cc(C(=O)N4CCN(c5ccccc5)CC4)oc3nc2c1,-1%,?,-41%,20%,-1%,-1%
Cc1ccc(N/C=C(/C#N)c2ccsc2)cc1,·,17µM*,?,·,·,·
CCCCCCCCn1c2c(c(=N)c3ccccc31)CCC2,-3%,-1%,·,6%,1%,-4%
Cc1ccc(NC(=O)c2oc3ccc4c(c3c2C)C(=O)CC(C)(C)O4)c(C)c1,·,4.3µM*,·,·,·,·
O=C(NCCCO)Nc1ccc2nc(-c3ccco3)c(-c3ccco3)nc2c1,7%,11µM*,-20%,-8%,2%,0%
C/C(=N\O)c1ccc2c3c([nH]c2c1)CCCC3,?,11µM*,?,?,?,?
Cc1ccc(-c2nn3c(C)nnc3s2)cc1NC(=O)CSc1ccc(Cl)cc1,-3%,-3%,-26%,21µM*,1%,-3%
Cc1ccc(-c2cc(C(=O)NCCc3ccccn3)c3ccccc3n2)c(C)c1,2%,3%,-40%,?,-6%,3%
Cc1nc(SCC(=O)Nc2ccc(S(=O)(=O)N3CCOCC3)cc2)c2c(C)c(C)sc2n1,·,·,·,16µM*,-6%,·
Cc1ccc(OCC(=O)NCc2ccccn2)c(Br)c1,?,17µM*,26%,?,?,?
O=c1[nH]c2cc(Cl)c(Cl)cc2[nH]c1=O,16%[46.1 µM],·,11µM*!,·,·,24%[46.1 µM]
Nc1ccc(N=Nc2ccccc2)c2cccnc12,-17%,21µM*,·,?,16%,18%
CC(=O)Nc1ccc(C(=O)COC(=O)C2CC2)c(F)c1,24%,5.4µM*,·,?,?,?
COc1cccc(NC(=O)c2cccnc2)c1,14%,1%,?,?,1%,-3%
Cc1ccc(-c2ccc(/C=N/NC(=O)c3ccccc3O)o2)cc1,13%,?,·,?,-8%,10%
CCOc1ccc(NC(=O)c2cccnc2Cl)c([N+](=O)[O-])c1,2%,0%,1%,7%,3%,1%
COC(=O)c1ccc(C2C=C(c3ccc(Cl)cc3)Nc3nc4ccccc4n32)cc1 (stereo unspecified),·,6.7µM*,·,·,·,·
O=C(Nc1ccc(NC(=O)c2ccccc2O)cc1)Nc1ccc(F)cc1F,-1%,-7%,·,7%,0%,1%
COc1cc(NC(=S)NCCN2CCOCC2)cc(OC)c1,1%,5%,25%,-7%,1%,2%

# Screening data as filed in PubChem.
